Measured values: PubChem BioAssay AID1159569 (Broad Institute, 2015)
Potency and affinity values are given separately. Results filed as inconclusive are left out. A number with no mark means an inactive call. How the calls were made is not given here.

assay: HepG2 cell cytotoxicity, dose response, cytotoxicity control, plate reader, dry powder samples (AID 1159569); details: HepG2 cytotoxicity counterscreen; series mostly up to 50 µM; activity change, negative = cytotoxicity: at the top concentration

SMILES	activity change, negative = cytotoxicity
CC(C)CNC[C@@H]1[C@@H](c2ccccc2)[C@@H](CO)N1Cc1ccc(F)cc1	-28%
C[C@H](CO)N1C[C@H](C)[C@@H](CN(C)C(=O)Nc2cccc3ccccc23)Oc2ccc(NC(=O)Nc3ccc(C(F)(F)F)cc3)cc2C1=O	-10.9%
CC(C)NC(=O)N1[C@@H](CO)[C@@H](c2ccccc2)C12CN(Cc1ccc(F)cc1)C2	-23.3%
COc1ccc2c3c(n(C)c2c1)[C@@H](CO)N(C(=O)C1CC1)CC31CCN(C(=O)Nc2cccc(F)c2)CC1	-11.9%
CCC(=O)N1CCC2(CC1)CN(S(=O)(=O)c1ccccc1)[C@@H](CO)c1[nH]c3cc(OC)ccc3c12	-22.3%
COc1ccc(S(=O)(=O)Nc2ccc3c(c2)CC(=O)N([C@@H](C)CO)C[C@H](C)[C@H](CN(C)S(=O)(=O)c2ccc(C)cc2)O3)cc1	-23.3%
COc1ccc(S(=O)(=O)Nc2cccc3c2O[C@H](CN(C)Cc2ccc(-c4ccccc4)cc2)[C@@H](C)CN([C@H](C)CO)C3=O)cc1	-13.1%
C[C@H]1CN([C@@H](C)CO)C(=O)c2c(c3ccccc3n2C)-c2ccccc2CO[C@@H]1CN(C)C(=O)Nc1cccc(C(F)(F)F)c1	-53.7%
COc1ccc(S(=O)(=O)Nc2ccc3c(c2)CC(=O)N([C@@H](C)CO)C[C@H](C)[C@H](CN(C)S(=O)(=O)c2ccc(OC)cc2)O3)cc1	-25.8%
COc1ccc2c3c([nH]c2c1)[C@H](CO)N(C(=O)C1CCOCC1)CC31CCN(Cc2nccs2)CC1	-3.5%
CC(C)(C)S(=O)N1Cc2cc(C(=O)NCc3ccc(Oc4ccccc4)cc3)nc(-c3cccc(-c4cccc(F)c4)c3)c2[C@@H]1CCO (stereo partly specified)	2.11%
COc1ccc2c3c([nH]c2c1)[C@@H](CO)N(Cc1ccccc1)CC31CCN(Cc2cncnc2)CC1	-24.7%
CC(C)NC(=O)Nc1ccc2c(c1)C(=O)N(C)[C@H]1CC[C@H](CC(=O)Nc3ccccc3)O[C@H]1CO2	-9.14%
CC(C)(C)[S@](=O)N1Cc2cc(C(=O)N[C@@H]3CCN(Cc4ccccc4)C3)nc(-c3cccc(-c4cccnc4)c3)c2[C@@H]1CCO	4.18% [at 18 µM]
O=C(c1cccc(F)c1)N1CC(=O)N2[C@H](C1)[C@@H](c1ccc(-c3cccnc3)cc1)[C@@H]2CO	-4.42%
C[C@H]1CN([C@@H](C)CO)C(=O)Cc2cc(NC(=O)Nc3ccc(C(F)(F)F)cc3)ccc2O[C@@H]1CN(C)C(=O)Nc1ccc2c(c1)OCO2	-11.8%

SMILES	activity change, negative = cytotoxicity
N#C[C@@H]1[C@H](c2ccccc2C2=CCCCC2)[C@@H](CO)N1C(=O)c1cccc(F)c1	-46.1%
C[C@H](CO)N1C[C@H](C)[C@H](CN(C)S(=O)(=O)c2ccc([N+](=O)[O-])cc2)OCc2ccccc2-c2c(n(C)c3ccccc23)C1=O	-28.4%
COc1ccc2c3c(n(C)c2c1)[C@@H](CO)N(C(=O)c1ccc(F)cc1)CC31CCN(C(=O)Nc2ccc(F)cc2)CC1	5.35% [at 16 µM]
C[C@@H]1CN([C@@H](C)CO)C(=O)c2cccc(NC(=O)C3CC3)c2O[C@@H]1CN(C)C(=O)Nc1ccc(C(F)(F)F)cc1	-8.27%
OC[C@H]1[C@H](c2ccccc2)C2(CN(Cc3ccccc3F)C2)N1Cc1ccccc1F	-54.7%
COc1cccc(C#Cc2cnc3c(c2)C(=O)N([C@@H](C)CO)C[C@H](C)[C@@H](CN(C)C(=O)C2CCCCC2)O3)c1	-33.1%
COc1ccc2c3c([nH]c2c1)[C@H](CO)N(C(=O)C1CCCCC1)CC31CCN(Cc2nccs2)CC1	0.429%
COc1ccc2c3c(n(C)c2c1)[C@@H](CO)N(C(=O)C1CCC1)CC31CN(C(=O)Nc2cccc(F)c2)C1	-32.2%
CCCC#Cc1ccc2c(c1)O[C@H](CN(C)C(=O)Nc1ccc(OC)cc1)[C@H](C)CN([C@H](C)CO)S2(=O)=O	-25.5%
COc1ccc(-c2ccccc2[C@H]2[C@@H](C#N)N(C(=O)C3CCCCC3)[C@H]2CO)cc1	-11.1%
COc1ccc(C#Cc2ccc3c(c2)O[C@H](CN(C)S(=O)(=O)c2ccccc2F)[C@@H](C)CN([C@H](C)CO)S3(=O)=O)cc1	-10.9%
C[C@H]1CN([C@@H](C)CO)C(=O)c2c(c3ccccc3n2C)-c2ccccc2CO[C@@H]1CN(C)C(=O)Nc1ccc(-c2ccccc2)cc1	-18.3%
C[C@@H]1CN([C@@H](C)CO)C(=O)c2cccc(NC(=O)c3nc4ccccc4s3)c2O[C@H]1CN(C)C(=O)NC1CCCCC1	-13.8%
COc1ccc2c3c(n(C)c2c1)[C@@H](CO)N(C(=O)C1CCCC1)CC31CCN(C(=O)Nc2cccc(F)c2)CC1	-32.3%
COc1ccc(NC(=O)N2CCC3(CC2)CN(C(=O)C2CCC2)[C@H](CO)c2c3c3ccc(OC)cc3n2C)cc1	-24.5%
